Shown are actives, neighbours in structure and some others; about 1.2% of the full set was active somewhere.
EPAC1 antag: blocks human EPAC1 exchange factor; O95398; EPAC1 GEF assay, Rap1b-BODIPY-GDP exchange fluorescence; Potency, µM (highest dose often 115 µM), for inactives: at the top dose activity change, negative = inhibition, most hits filed as inhibitors; hit rate 0.14% among 360,000;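 further: plate controls were vehicle for no effect and positive control for full effect; nearly all actives have a fitted effect of over 50% in size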
EPAC2 antag: antagonists of human EPAC2; Q8WZA2; EPAC2 GEF exchange of Rap1B-BODIPY-GDP, fluorescence; Potency, µM (series often up to 114 µM), for inactives: top-dose activity, negative = inhibition, hits mostly inhibitors; hit rate 0.18% among 360,000; further: on the % scale 0 is the no-effect control and ±100 the full control effect; nearly all actives have a fitted effect of over 45% in size
VDR inh: blocks the human vitamin D receptor; P11473; VDR-SRC2-3 peptide fluorescence polarization, 2 h; Potency, µM, for inactives: max response, negative = inhibition, most hits filed as inhibitors; hit rate 0.93% among 400,000; further: on the % scale 0 is the no-effect control and ±100 the full control effect
Target sequence (P11473 whole entry, looked up): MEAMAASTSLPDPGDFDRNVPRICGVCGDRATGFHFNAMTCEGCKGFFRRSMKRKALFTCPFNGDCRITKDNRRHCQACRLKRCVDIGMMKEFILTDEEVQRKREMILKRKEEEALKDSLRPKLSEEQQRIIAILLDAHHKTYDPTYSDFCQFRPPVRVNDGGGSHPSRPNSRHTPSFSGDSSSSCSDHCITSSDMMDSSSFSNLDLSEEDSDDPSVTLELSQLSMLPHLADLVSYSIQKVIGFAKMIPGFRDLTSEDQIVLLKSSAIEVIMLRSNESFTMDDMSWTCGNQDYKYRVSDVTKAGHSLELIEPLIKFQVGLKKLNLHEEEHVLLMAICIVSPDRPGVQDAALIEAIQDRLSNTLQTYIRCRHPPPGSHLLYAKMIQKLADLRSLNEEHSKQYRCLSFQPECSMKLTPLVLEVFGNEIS
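Measured by FP: displacement of SRC2-3 coactivator peptide from VDR by library compounds, following a two-hour ambient incubation.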
USP1 inh: USP1/UAF1 (human) deubiquitinase inhibition; O94782; recombinant USP1/UAF1, Ub-Rhodamine cleavage fluorescence; AID 743255; Potency, µM (titrated, usually from 57.1 µM), without a hit: at the top dose activity change, negative = inhibition, usual class: inhibitors; hit rate 0.23% among 390,000; further: on the % scale 0 is the no-effect control and ±100 the full control effect; nearly all actives have a fitted effect of over 60% in size
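In this screen, compounds sit with the deubiquitinase complex (1nM) for 15 min at room temperature before Ub-Rho is added at 150nM final. Fluorescence rise is then followed for 6 reads every 60 seconds.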
EPAC1 agonist: EPAC1 (human) agonism; EPAC1 agonist qHTS, biochemical assay; response scale: 100% = response to 6.5 mM cAMP; Potency, µM (doses to about 154 µM), for the others: top-dose activation, actives largely listed as activators; O95398; AID 720707; hit rate 0.073% among 360,000; further: nearly all actives have a fitted effect of over 60% in size
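Read-out is the fluorescence drop as BODIPY-GDP leaves Rap1B (480 nm excitation, 540 nm emission), recorded every 5 minutes over 30 minutes. Reactions held 100 nM EPAC1, 250 nM Rap1B–BODIPY-GDP and 50 uM GDP, with 6.5 mM cAMP setting full activation.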
EPAC2 ag: activates human EPAC2 exchange factor; EPAC2 activation, biochemical qHTS; response scale: 100% = 6.5 mM cAMP response; Q8WZA2; AID 720711; Potency, µM (doses to about 154 µM), for the others: top-dose activation, most hits filed as activators; hit rate 0.079% among 360,000; further: nearly all actives have a fitted effect of over 50% in size
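Readout is BODIPY fluorescence (480 nm excitation, 540 nm emission), which falls as labeled GDP is exchanged off Rap1B. EPAC2 at 100 nM acted on 250 nM RAP1B-BODIPY-GDP with 50 uM GDP present.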
* marks the source's active call; other numbers are inactive results; ? = inconclusive; nt = no result shown; [ ] = another dose, or the depositor's remark. The call rests on the fitted dose curve; in most records, active means well fitted curve in the direction sought with a large enough effect; inconclusive means small, poorly fitted or top-dose-only effect, or another doubt; inactive means no such curve, though single readings can be large; an effect the other way counts as inactive or inconclusive. Potency means the concentration at half of the fitted maximal effect.

SMILES	EPAC1 antag	EPAC2 antag	VDR inh	USP1 inh	EPAC1 agonist	EPAC2 ag
Cc1nc(C)c(-c2ccc(SCC(=O)Nc3ccc(Cl)c(Cl)c3)nn2)s1	nt	nt	4.0%	-11.9%	nt	nt
CCc1ccc(S(=O)(=O)/N=C2\C=C(Nc3ccc(C(=O)O)cc3)C(=O)c3ccccc32)cc1	-22.0%	-15.3%	3.7%	17.8µM*	3.7%	-5.7%
CC1(OC(=O)c2ccc(Cl)nc2)C(=O)C=C2C=C(c3ccsc3)OC=C2C1=O (stereo unspecified)	nt	nt	5.1%	nt	nt	nt
OCC(O)CS (stereo unspecified)	nt	nt	9.4%	nt	nt	nt
O=[N+]([O-])c1cc2no[n+]([O-])c2cc1N1CCCCC1	-8.9%	-0.2%	39.8µM*	?	-4.6%	-0.7%
COc1ccc(S(=O)(=O)N(CC(=O)N2CCC(C)CC2)c2ccc(C)cc2)cc1	nt	nt	0.6%	-11.7%	nt	nt
Cc1ccc(NS(=O)(=O)c2cccc3cccnc23)c(Cl)c1	11.7%	28.2µM*	10.0%	-8.9%	9.4%	8.6%
O=c1c(-c2ccc(O)cc2)coc2cc(O[C@@H]3O[C@H](CO)[C@@H](O)[C@H](O)[C@H]3O)cc(O)c12	nt	nt	-0.4%	nt	nt	nt
COc1ccc(NC(=O)c2ccc3c(=O)n4nc(Nc5cc(C)ccc5C)sc4nc3c2)cc1	nt	nt	5.2%	-8.9%	nt	nt
CC(C)(C)OC(=O)N1CC=C2C(C#N)=C(N)C(C#N)(C#N)C(c3cccs3)C2C1 (stereo unspecified)	?	-18.1%	35.5µM*	?	16.2%	7.2%
CCOC(=O)c1sc(NC(=O)C2c3ccccc3Oc3ccccc32)c(C#N)c1C	nt	nt	79.4µM*	-32.1%	nt	nt
S=C1NC2=C(CCC/C2=C\c2ccccc2)C(c2ccccc2)N1 (stereo unspecified)	1.0%	10.2%	89.1µM*	-12.8%	7.0%	19.6%
CCN(CC)c1ccc(/C=N/Nc2ccccc2)c(O)c1	12.5%	6.0%	79.4µM*	?	1.3%	0.7%
Cc1ccc(S(=O)(=O)N2[C@@H](c3ccc(Cl)cc3)C(C(=O)O)=C[C@H]2CC2CCCC2)cc1	-24.9%	-27.9%	-23.6%	-16.5%	-18.2%	3.7%
Cc1ccc(S(=O)(=O)N2CC(=O)NC(=O)C2)cc1	8.8%	1.1%	-2.9%	-8.9%	-3.7%	1.6%
COc1ccc(N(C(=O)c2ccccc2)S(=O)(=O)c2cccs2)cc1	-19.0%	?	22.4µM*	-10.6%	22.6%	19.8%
O=C(c1cccc(F)c1)N1CCC[C@@]2(CCN(c3ccccc3)C2)C1	nt	nt	44.7µM*	nt	nt	nt
CC(=O)Nc1ccc(SCCN2CCN(CC(C)C)CCC2=O)cc1	nt	nt	50.1µM*	nt	nt	nt
[O-]/[N+](=C\c1ccco1)c1ccc(Cl)cc1	4.4%	-4.8%	35.5µM*	-22.5%	-10.2%	5.9%
CC(=O)NC(c1ccccc1)c1cc([N+](=O)[O-])c2cccnc2c1O (stereo unspecified)	?	1.7%	-9.2%	-19.4%	-2.6%	-0.1%
NCCCC[C@H](N)C(=O)N[C@@H](CCCN=C(N)N)C(=O)N1CCC[C@H]1C(=O)N1CCC[C@H]1C(=O)NCC(=O)N[C@@H](Cc1ccccc1)C(=O)N[C@@H](CO)C(=O)N1CCC[C@H]1C(=O)N[C@@H](Cc1ccccc1)C(=O)O	nt	nt	-2.7%	nt	nt	nt
CC1(C)C2CCC1(C)C(OC(=O)C[n+]1ccccc1)C2 (stereo unspecified)	2.6%	9.1%	22.4µM*	-29.1%	3.3%	2.9%
COc1ccccc1-c1cc(C(=O)Nc2sc3c(c2C#N)CCCC3)no1	nt	nt	79.4µM*	11.4%	nt	nt
O=C(Nc1nc2ccc(Cl)cc2s1)C1CCCO1 (stereo unspecified)	5.3%	-3.8%	16.0%	-23.9%	-5.7%	7.94µM*
O=C(c1ccc(Cl)cc1)N(Cc1ccco1)Cc1ccco1	nt	nt	-3.5%	-22.7%	nt	nt
SMILES	EPAC1 antag	EPAC2 antag	VDR inh	USP1 inh	EPAC1 agonist	EPAC2 ag
Cc1ccc(NC(=O)c2c(NC(=O)c3ccc(F)cc3)sc3c2CCCC3)cc1C	nt	nt	79.4µM*	4.6%	nt	nt
CC(=O)Nc1ccc(-c2cn3ccsc3n2)cc1	3.1%	11.8%	4.0%	-20.3%	0.1%	-5.6%
CCOC(=O)C(CC)Sc1ccc2nnc(-c3ccc(F)cc3)n2n1 (stereo unspecified)	nt	nt	-6.5%	nt	nt	nt
COc1ccccc1NS(=O)(=O)c1ccc(N/N=C/c2ccccc2OCC(=O)O)c([N+](=O)[O-])c1	?	-11.4%	-13.3%	-10.6%	2.7%	10.7%
CCOc1ccc(N2CC(C(=O)Nc3cccc(S(=O)(=O)N4CCCCC4)c3)CC2=O)cc1 (stereo unspecified)	?	-1.4%	9.6%	-10.6%	3.8%	3.4%
Cc1ccc(S(=O)(=O)N2CCOCC2)cc1NC(=O)c1cc(-c2ccccn2)nc2ccccc12	4.9%	-4.7%	-5.0%	-31.8%	11.4%	4.0%
CCN(CC)c1ccc(NC(=O)COc2ccccc2C)cc1S(=O)(=O)Nc1ccccc1OC	-9.5%	-10.2%	?	-12.6%	5.6%	-7.1%
CC[C@H](C)[C@H](NC(=O)[C@H](CC(C)C)NC(=O)[C@@H](N)CO)C(=O)NCC(=O)N[C@@H](CCCCN)C(=O)N[C@H](C(=O)O)C(C)C	nt	nt	-3.5%	nt	nt	nt
O=C(O)COc1ccccc1/C=N/Nc1ccc(S(=O)(=O)Nc2ccc(Cl)cc2)cc1[N+](=O)[O-]	22.4µM*	0.6%	-24.9%	-12.0%	?	-6.5%
CCOC(=O)N(C)c1c(CC)nc2c(OCc3ccc(C(F)(F)F)cc3)cccn12	?	35.5µM*	nt	nt	-14.3%	-3.8%
COc1cc(/C=C2\SC(=O)N(CC(=O)Nc3cccc(C)c3)C2=O)cc([N+](=O)[O-])c1O	?	50.1µM*	70.8µM*	-26.0%	7.2%	-15.2%
O=C1CCCC1C(O)c1ccc2ccccc2c1 (stereo unspecified)	nt	nt	1.6%	nt	nt	nt
Cc1ccc(S(=O)(=O)c2ccc([N+](=O)[O-])o2)cc1	-1.1%	13.4%	44.7µM*	-14.5%	-6.3%	9.7%
O=C(Nc1cc(-c2ccc(Cl)cc2)no1)c1ccc(F)cc1	nt	nt	12.4%	-0.2%	nt	nt
CCCn1c(N)c(N(CCOC)C(=O)CSCC(=O)Nc2cccc(C)c2)c(=O)[nH]c1=O	-14.8%	9.1%	-8.3%	-20.6%	100µM*	2.8%
CCOc1ccc(S(=O)(=O)N(CC)CC)cc1NS(=O)(=O)c1ccc(F)c(F)c1F	-7.6%	-6.1%	70.8µM*	1.0%	-7.0%	-8.2%
COc1cccc(N2C(C(C)=O)=NN(c3ccccc3)C2c2ccc(N3CCOCC3)cc2)c1 (stereo unspecified)	1.6%	-2.6%	-4.0%	-15.7%	12.0%	5.6%
CC1=C(C)C(=O)N(c2ccccn2)C1=O	-0.5%	7.5%	-3.8%	-19.3%	1.9%	-0.2%
Cc1cnc(CNc2ccnc(-c3cccnc3)n2)cn1	nt	nt	-2.9%	nt	nt	nt
CCOc1cc(/C=C2\C(=N)N3N=C(S(C)(=O)=O)SC3=NC2=O)ccc1OCCOc1cccc(OC)c1	50.1µM*	-21.1%	?	?	1.9%	-7.4%
